According to PubChem BioAssay (NCATS):
Results filed as inconclusive are left out. The source made the active and inactive calls. Unless noted, calls come from the whole dose curve; as a rule, active = well fitted curve in the direction sought with a large enough effect; inconclusive = small, poorly fitted or top-dose-only effect, or another doubt; inactive = no such curve, though single readings can be large; an effect the other way counts as inactive or inconclusive.

Assays:
[1] = AP1 Signaling Pathway (AID 357; active = well fitted curve in either direction with a large enough effect, not every such curve was filed as active;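 note: ME-180 reporter cells stimulated with EGF at its EC50 level; % is set by controls: 0 for no effect and ±100 for the full control effect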); settings: ME-180 AP-1-bla reporter, EGF-induced, beta-lactamase ratio, 5 h; at 17.2 µM (top of the series) unless noted
Method in brief: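 First, ME-180 AP-1-bla cells were cultured overnight at 37 °C in low-serum Opti-MEM. Next, titrated compounds with EC50 EGF were incubated 5 hours. Finally, CCF4 was added for 2.5 hours and the 460/530 nm ratio recorded.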

[2] = target: Glucocorticoid receptor (Homo sapiens) (UniProt P04150); test: GR-GFP Redistribution (AID 450;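 active = compounds whose dose series gives a full or clear partial fitted curve of increased nuclear translocation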; note: potency is the fitted concentration of half-maximal effect); settings: U2OS GR-GFP nuclear translocation, laser cytometry, 2 h
[3] = target: 3',5'-cyclic-AMP phosphodiesterase 4B (Homo sapiens) (UniProt Q07343); test: qHTS Assay for Inhibitors of PDE-IV (AID 607; active = well fitted activation curve with a large enough effect in the main read-out, with a control signal flat, not every such curve was filed as active; note: % of control where 0% means no effect)
Method in brief: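 The readout is membrane depolarisation from a cAMP-sensing CNG channel, detected with a potential dye at ex 535/em 590. Cells were HEK293-derived (endogenous PDE-IV) at 1000 cells/well, titrated up to 22.9 uM final.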

[4] = target: Guanine nucleotide-binding protein G(i) subunit alpha-1 (Homo sapiens) (UniProt P63096); test: qHTS Assay for Inhibitors of RGS12 GoLoco Motif Activity (Green Fluorophore) (AID 879);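 note: 0% = labeled peptide with Gαi1 and full inhibition = labeled peptide alone without protein; negative values mean loss of peptide binding seen as reduced polarization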
Method in brief: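 A drop in FITC polarization marked displacement of the FITC-tagged RGS12 GoLoco peptide (10 nM) from Gαi1 (50 nM). Compounds were incubated 10 min at room temperature in Tris pH 7.5 buffer containing 150 mM NaCl, 0.1 mM GDP and 0.05% NP40; unlabeled peptide titration served as control.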

[5] = qHTS Assay for Identification of Small Molecule Antagonists for NFkB Signaling Pathway (AID 895; active = well fitted inhibition curve with a large enough effect in the signal ratio, with a control signal flat, not every such curve was filed as active; the % refers to the signal ratio; note: % is set by controls: 0 for no effect and ±100 for the full control effect)
Method in brief: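 ME-180 NFkB-bla cells (beta-lactamase under NFkB response element), plated overnight, treated with compound then 10 pM TNF alpha (about EC50) for 5 hrs at 37 C. LiveBLAzer FRET read at 460/530 nm emission, 405 nm excitation.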

[6] = qHTS Assay for Identification of Small Molecule Agonists for Hypoxia Response Element Signaling Pathway (AID 914; active = well fitted activation curve with a large enough effect in the signal ratio, with a control signal flat, not every such curve was filed as active; the % refers to the signal ratio; note: % of control where 0% means no effect); settings: ME-180 (cervical carcinoma) HRE-bla reporter, beta-lactamase ratio, CoCl2, 17 h; activation: stronger effect = higher value
Method in brief: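 HRE-bla ME-180 assay for agonist-like enhancement of an EC50 CoCl2 stimulus: 17 h at 37 degrees Celsius, CCF4 for 2.5 h, ratiometric 460/530 nm signal converted to %Activity and fitted to AC50.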

[7] = target: Muscarinic acetylcholine receptor M1 (Rattus norvegicus) (UniProt P08482); test: qHTS Assay for Antagonists of Acetylcholine Muscarinic M1 Receptor: Kinetic Measurement of Intracellular Calcium Response (AID 943); note: potency is the fitted concentration of half-maximal effect; nearly all actives have a fitted effect of over 75% in size
Method in brief: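 Quantitative HTS in CHO-M1 (rat receptor) cells: 10 min compound exposure ahead of 100 nM carbachol, Fluo-4 fluorescence followed 4 min, value expressed as peak-to-basal ratio.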

[8] = target: Pyruvate kinase PKM (Homo sapiens) (UniProt P14618); test: qHTS Assay for Activators of Human Muscle Pyruvate Kinase (AID 954; active = well fitted curve in the direction sought with a large enough effect, not every such curve was filed as active;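 note: 0% = uninhibited enzyme and -100% = no enzyme or full thiadiazolimine inhibition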)
Method in brief: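 PKM2, human, >95% pure, 0.1 nM; PEP 0.5 mM (Km), ADP 0.1 mM; 50 mM imidazole pH 7.2, 50 mM KCl, 0.01% Tween 20, 0.05% BSA; 1 h RT; luciferase luminescence readout.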

[9] = target: Alpha-galactosidase (Coffea arabica) (UniProt Q42656); test: Counterscreen for Glucocerebrosidase Inhibitors: qHTS Assay for Coffee Bean alpha-Galactosidase at pH 4.5 (AID 957);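 note: plate controls were enzyme alone for no effect and no enzyme for full effect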
Method in brief: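 Quantitative HTS of compounds (0.7 nM to 77 uM) against coffee bean alpha-galactosidase at pH 4.5, measuring 4-methylumbelliferone fluorescence released from 80 uM substrate.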

[10] = target: Alpha-galactosidase A (Homo sapiens) (UniProt P06280); test: Counterscreen for Glucocerebrosidase Inhibitors: qHTS Assay for Human alpha-Galactosidase at pH 4.5 (AID 992); note: 0% is about no effect
Method in brief: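 Fluorogenic 4-MU alpha-D-galactoside (80 uM) hydrolysis, 2 nM enzyme, pH 4.5 citrate buffer + 0.005% Tween-20; 20 min RT; NaOH/glycine pH 10 stop; Ex365/Em440. Compounds titrated 0.7 nM–77 uM; Hill-equation AC50.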

[11] = target: alpha-glucosidase (Oryza sativa, rice) (UniProt Q653V4); test: Counterscreen for Glucocerebrosidase Inhibitors: qHTS Assay for Rice alpha-Glucosidase at pH 5.0 (AID 997);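 note: 0% = full activity with enzyme and -100% = basal without enzyme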
Method in brief: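 Endpoint fluorogenic assay at pH 5.0: compounds (0.7 nM to 77 uM) titrated against 4 nM rice enzyme and 400 uM 4-MU-alpha-glucoside for 20 min at room temperature; NaOH/glycine stop, read ex 365/em 440 nm, Hill-fitted AC50.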

[12] = target: Alpha-galactosidase (Coffea arabica) (UniProt Q42656); test: Counterscreen for Glucocerebrosidase Inhibitors: qHTS Assay for Coffee Bean alpha-Galactosidase at pH 5.9 (AID 998);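 note: plate controls were uninhibited enzyme for no effect and no-enzyme basal signal for full effect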
Method in brief: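 Enzyme 2 nM + cpd (0.7 nM–77 uM titration) + 4-MU-alpha-Gal 80 uM, pH 5.9 citrate/Tween-20, RT 20 min, NaOH/glycine stop pH 10, fluor 365/440. Normalized to no-enzyme and full-activity controls; Hill-fit AC50.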

[13] = target: Cytochrome P450 1A2 (Homo sapiens) (UniProt P05177); test: p450-cyp1a2 (AID 410; calls by dose curve;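 note: -100% = full effect of reference inhibitor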)
Method in brief: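 Read-out is luminescence from luciferin produced by CYP1A2 demethylation of Luciferin-ME (100uM, at Km). Detection reagent stopped the 60 min NADPH-dependent reaction; signals were normalized to 57 uM furafylline.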

[14] = target: Glucocorticoid receptor (Homo sapiens) (UniProt P04150); test: GR-EFC Redistribution (AID 451; calls by dose curve; note: potency is the fitted concentration of half-maximal effect); settings: CHO-K1 GR-EFC translocation, beta-gal luminescence, 2 h
Method in brief: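 CHO-K1 cells expressing nuclear EA and GR-ED fragments of b-gal; compounds titrated up to 46 uM final, 2 h at 37 C. GR nuclear translocation read as complemented b-gal luminescence after 1 h RT detection.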

[15] = target: Mitogen-activated protein kinase 10 (Mus musculus) (UniProt Q61831); test: JNK3 AlphaScreen Assay (AID 530; active = well fitted curve in either direction with a large enough effect, not every such curve was filed as active;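 note: kinase came from lysate of stimulated human HepG2 cells; signal reports phosphorylation of biotinylated GST-cJun 1-79 at Ser73 with 10 µM ATP; % is set by controls: 0 for no effect and ±100 for the full control effect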)
Method in brief: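 HepG2 lysate (IL-1b/TNFa pre-activated) + biotin-GST-cJun 1-79 + anti-pSer73 cJun; cpd titration, 15 min RT; ATP 10 uM start; Tris pH 7.6, MgCl2, DTT, vanadate; beads in EDTA buffer; AlphaScreen.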

[16] = target: Cytochrome P450 2C9 (Homo sapiens) (UniProt P11712); test: qHTS Assay for Inhibitors and Substrates of Cytochrome P450 2C9 (AID 883); note: % is set by controls: 0 for no effect and ±100 for the full control effect; nearly all actives have a fitted effect of over 60% in size
Method in brief: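 10nM CYP2C9 + 100uM Luciferin-H (=KM), 25mM KPO4; cpd 10 min 37C; NADPH regen, 60 min 37C; stop/detect with P450 Glo-Buffer 20 min; luminescence. Norm. to 57uM sulphaphenazole as full inhibition.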

[17] = target: Cytochrome P450 2D6 (Homo sapiens) (UniProt P10635); test: qHTS Assay for Inhibitors and Substrates of Cytochrome P450 2D6 (AID 891);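 note: luciferin methyl ether substrate demethylated by CYP2D6 with NADPH regeneration; % is set by controls: 0 for no effect and ±100 for the full control effect; nearly all actives have a fitted effect of over 60% in size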
Method in brief: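 Luminescent read-out of luciferin formed by 5 nM human CYP2D6 demethylating 30 uM Luciferin-ME EGE (Km level) over 60 min at room temperature after NADPH regeneration addition. Data normalized to full inhibition by 1.43 uM quinidine.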

[18] = target: Cytochrome P450 2C19 (Homo sapiens) (UniProt P33261); test: qHTS Assay for Inhibitors and Substrates of Cytochrome P450 2C19 (AID 899); note: nearly all actives have a fitted effect of over 60% in size; note: potency is the fitted concentration of half-maximal effect
Method in brief: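 Luminescent read-out of luciferin formed from Luciferin-H EGE (10uM, equal to KM). Enzyme 5nM in 50mM KPO4; compound added, 10 min at 37C, then NADPH regenerating system for 60 min at 37C. Full inhibition defined by 57uM ketoconazole.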

Sequence of Cytochrome P450 2C9 (Homo sapiens) (P11712 whole entry, looked up): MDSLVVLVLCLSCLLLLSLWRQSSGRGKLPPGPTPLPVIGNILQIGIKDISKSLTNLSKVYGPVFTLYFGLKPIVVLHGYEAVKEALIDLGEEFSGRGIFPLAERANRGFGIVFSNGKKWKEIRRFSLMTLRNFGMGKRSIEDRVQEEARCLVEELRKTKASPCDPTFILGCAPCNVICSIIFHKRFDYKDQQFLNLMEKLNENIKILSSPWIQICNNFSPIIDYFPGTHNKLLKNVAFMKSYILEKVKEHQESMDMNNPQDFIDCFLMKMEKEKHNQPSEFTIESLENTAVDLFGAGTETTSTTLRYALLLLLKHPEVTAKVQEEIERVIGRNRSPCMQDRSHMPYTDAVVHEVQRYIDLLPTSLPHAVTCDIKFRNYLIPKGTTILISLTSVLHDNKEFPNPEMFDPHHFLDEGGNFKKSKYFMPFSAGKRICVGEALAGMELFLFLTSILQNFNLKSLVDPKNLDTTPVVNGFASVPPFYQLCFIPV
Sequence of Glucocorticoid receptor (Homo sapiens) (P04150 whole entry, looked up, the tested form may be a part): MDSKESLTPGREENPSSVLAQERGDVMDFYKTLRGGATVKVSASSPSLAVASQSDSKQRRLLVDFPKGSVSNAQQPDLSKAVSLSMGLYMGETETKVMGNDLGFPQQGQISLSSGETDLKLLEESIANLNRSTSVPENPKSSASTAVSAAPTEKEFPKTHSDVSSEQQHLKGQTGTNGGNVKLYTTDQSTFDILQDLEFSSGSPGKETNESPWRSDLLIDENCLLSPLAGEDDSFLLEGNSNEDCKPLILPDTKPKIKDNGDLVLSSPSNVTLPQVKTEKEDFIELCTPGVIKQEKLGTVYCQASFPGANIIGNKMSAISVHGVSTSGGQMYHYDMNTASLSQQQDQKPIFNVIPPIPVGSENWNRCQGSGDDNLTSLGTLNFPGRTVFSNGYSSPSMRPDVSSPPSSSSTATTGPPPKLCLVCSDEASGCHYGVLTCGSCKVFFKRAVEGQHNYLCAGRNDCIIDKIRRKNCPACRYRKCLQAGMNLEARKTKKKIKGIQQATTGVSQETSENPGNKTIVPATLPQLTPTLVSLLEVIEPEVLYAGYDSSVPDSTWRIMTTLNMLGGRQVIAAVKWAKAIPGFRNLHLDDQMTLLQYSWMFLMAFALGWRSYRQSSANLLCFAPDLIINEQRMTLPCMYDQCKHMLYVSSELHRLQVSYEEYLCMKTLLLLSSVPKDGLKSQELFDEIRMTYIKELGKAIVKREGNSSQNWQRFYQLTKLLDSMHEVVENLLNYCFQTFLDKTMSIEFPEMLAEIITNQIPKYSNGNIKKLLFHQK
Sequence of 3',5'-cyclic-AMP phosphodiesterase 4B (Homo sapiens) (Q07343 whole entry, looked up): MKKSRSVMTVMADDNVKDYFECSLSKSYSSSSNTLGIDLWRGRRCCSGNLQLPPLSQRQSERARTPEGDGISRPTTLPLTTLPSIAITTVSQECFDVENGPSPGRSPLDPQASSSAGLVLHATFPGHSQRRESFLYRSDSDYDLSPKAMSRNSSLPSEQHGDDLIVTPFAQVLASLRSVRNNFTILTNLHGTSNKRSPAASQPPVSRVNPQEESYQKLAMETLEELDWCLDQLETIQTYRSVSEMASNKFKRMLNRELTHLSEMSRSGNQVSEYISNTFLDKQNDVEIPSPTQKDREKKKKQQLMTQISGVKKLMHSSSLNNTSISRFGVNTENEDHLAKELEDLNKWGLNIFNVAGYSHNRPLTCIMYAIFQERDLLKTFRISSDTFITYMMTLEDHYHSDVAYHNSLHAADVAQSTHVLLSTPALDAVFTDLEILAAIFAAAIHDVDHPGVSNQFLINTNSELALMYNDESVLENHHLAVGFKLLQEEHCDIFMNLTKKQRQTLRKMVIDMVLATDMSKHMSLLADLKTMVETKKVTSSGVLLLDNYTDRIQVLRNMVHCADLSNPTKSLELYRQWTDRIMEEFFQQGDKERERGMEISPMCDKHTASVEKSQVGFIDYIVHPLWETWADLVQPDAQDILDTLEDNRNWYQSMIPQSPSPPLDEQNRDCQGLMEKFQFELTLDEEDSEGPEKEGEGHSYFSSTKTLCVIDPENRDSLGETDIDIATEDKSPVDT
Sequence of Cytochrome P450 2C19 (Homo sapiens) (P33261 whole entry, looked up): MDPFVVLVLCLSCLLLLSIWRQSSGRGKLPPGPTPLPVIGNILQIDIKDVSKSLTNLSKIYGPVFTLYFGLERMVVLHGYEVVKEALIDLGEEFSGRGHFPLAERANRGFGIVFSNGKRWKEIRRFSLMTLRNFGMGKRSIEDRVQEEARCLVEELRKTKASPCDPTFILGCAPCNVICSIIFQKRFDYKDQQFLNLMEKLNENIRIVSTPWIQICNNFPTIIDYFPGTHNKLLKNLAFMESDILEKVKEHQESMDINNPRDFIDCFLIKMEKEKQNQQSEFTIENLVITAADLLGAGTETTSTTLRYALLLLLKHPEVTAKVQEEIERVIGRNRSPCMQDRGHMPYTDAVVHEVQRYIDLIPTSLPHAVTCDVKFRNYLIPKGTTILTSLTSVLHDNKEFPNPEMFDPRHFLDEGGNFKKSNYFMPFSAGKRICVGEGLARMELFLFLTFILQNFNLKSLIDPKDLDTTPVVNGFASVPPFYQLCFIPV
Sequence of Cytochrome P450 1A2 (Homo sapiens) (P05177 whole entry, looked up): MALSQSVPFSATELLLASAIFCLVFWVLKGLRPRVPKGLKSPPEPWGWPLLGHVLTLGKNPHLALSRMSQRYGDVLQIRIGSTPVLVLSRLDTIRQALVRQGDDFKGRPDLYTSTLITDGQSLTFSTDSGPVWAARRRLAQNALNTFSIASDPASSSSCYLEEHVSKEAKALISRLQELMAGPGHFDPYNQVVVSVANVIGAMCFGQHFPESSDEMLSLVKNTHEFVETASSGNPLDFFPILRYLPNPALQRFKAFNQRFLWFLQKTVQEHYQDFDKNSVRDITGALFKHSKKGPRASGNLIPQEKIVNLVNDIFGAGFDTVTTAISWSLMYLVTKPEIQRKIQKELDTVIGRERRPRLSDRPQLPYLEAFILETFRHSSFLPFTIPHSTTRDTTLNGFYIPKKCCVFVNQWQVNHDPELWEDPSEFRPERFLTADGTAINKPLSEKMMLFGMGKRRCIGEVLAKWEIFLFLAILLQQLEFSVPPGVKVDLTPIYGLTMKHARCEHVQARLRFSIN
Sequence of Alpha-galactosidase (Coffea arabica) (Q42656 whole entry, looked up): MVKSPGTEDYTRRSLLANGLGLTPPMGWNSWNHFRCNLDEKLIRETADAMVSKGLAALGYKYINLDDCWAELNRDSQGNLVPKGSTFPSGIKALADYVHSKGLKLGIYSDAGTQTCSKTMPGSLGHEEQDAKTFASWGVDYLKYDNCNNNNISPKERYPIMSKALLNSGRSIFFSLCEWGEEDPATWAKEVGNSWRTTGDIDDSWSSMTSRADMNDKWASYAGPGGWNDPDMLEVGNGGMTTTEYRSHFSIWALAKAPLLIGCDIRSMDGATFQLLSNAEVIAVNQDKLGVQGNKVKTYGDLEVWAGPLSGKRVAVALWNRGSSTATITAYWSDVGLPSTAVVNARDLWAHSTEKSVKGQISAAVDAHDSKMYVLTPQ
Sequence of Cytochrome P450 2D6 (Homo sapiens) (P10635 whole entry, looked up): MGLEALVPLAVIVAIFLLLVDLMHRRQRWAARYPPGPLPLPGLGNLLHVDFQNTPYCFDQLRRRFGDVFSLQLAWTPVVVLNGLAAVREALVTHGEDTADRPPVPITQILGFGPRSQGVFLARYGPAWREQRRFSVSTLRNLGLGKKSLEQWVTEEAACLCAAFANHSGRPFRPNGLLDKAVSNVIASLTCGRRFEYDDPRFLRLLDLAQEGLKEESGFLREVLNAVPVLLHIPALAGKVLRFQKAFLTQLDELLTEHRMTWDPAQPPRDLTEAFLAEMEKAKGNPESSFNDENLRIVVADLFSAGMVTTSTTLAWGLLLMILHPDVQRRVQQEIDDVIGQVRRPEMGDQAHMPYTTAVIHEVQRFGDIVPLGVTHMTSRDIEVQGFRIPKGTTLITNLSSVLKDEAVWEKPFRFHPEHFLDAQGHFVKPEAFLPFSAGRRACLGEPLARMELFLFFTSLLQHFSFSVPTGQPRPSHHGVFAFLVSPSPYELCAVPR
Sequence of Guanine nucleotide-binding protein G(i) subunit alpha-1 (Homo sapiens) (P63096 whole entry, looked up): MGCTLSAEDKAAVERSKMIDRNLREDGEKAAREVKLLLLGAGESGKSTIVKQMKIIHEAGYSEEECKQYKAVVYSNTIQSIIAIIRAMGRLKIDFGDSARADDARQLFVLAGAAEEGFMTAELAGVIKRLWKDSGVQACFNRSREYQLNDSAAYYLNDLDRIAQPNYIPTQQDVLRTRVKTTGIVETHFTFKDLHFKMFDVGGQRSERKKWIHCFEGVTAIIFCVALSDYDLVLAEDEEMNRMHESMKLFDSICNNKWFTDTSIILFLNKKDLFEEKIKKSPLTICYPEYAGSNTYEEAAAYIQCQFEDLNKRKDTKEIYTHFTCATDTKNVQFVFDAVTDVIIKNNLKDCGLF
Sequence of Pyruvate kinase PKM (Homo sapiens) (P14618 whole entry, looked up): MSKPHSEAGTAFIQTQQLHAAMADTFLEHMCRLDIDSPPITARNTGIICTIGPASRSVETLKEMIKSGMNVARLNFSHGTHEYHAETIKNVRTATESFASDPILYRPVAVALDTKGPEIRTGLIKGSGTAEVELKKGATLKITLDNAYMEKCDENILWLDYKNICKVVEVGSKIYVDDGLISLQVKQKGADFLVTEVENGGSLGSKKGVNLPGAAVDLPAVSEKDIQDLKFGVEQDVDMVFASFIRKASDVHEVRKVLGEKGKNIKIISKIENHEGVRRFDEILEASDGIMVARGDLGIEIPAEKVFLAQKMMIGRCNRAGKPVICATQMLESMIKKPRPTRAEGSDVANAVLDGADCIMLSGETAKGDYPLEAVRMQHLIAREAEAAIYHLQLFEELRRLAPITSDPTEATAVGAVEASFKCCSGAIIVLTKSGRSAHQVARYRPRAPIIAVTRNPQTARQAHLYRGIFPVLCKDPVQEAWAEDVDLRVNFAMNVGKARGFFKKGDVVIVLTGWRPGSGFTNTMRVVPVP

NC(=O)c1ccc(OC[C@H](O)CN2CC=C(c3ccc(F)cc3)CC2)cc1
active: Potency [7] 6.31 µM
inactive: activity change, negative = inhibition [1] 18.4% [at 38 µM] | Potency [2] > 46 µM | outcome [3] | Potency [4] | Potency [5] | activation [6] -0.382% | outcome [8] | outcome [9] | outcome [10] | outcome [11] | outcome [12]

O=C1C[C@H]2OCCC=C3CN4CC[C@@]56c7ccccc7N1[C@@H]5[C@H]2[C@H]3C[C@@H]46
inactive: Potency [13] | Potency [2] > 46 µM | Potency [14] > 46 µM | outcome [15] | outcome [3] | Potency [16] | Potency [17] | Potency [18]

CC(=O)N1C[C@@H]2C[C@H](C1)c1cccc(=O)n1C2
inactive: Potency [13] | Potency [2] > 46 µM | Potency [14] > 46 µM | outcome [15] | outcome [3] | Potency [16] | Potency [17] | Potency [18]

O=CN1C[C@H]2C[C@@H](C1)c1cccc(=O)n1C2
inactive: Potency [13] | Potency [2] > 46 µM | Potency [14] > 46 µM | outcome [15] | outcome [3] | Potency [16] | Potency [17] | Potency [18]

CO[C@@H](C)[C@](O)(C(=O)OC1=CCN2CC[C@H](O)[C@H]12)C(C)C
inactive: Potency [13] | Potency [2] > 46 µM | Potency [14] > 46 µM | outcome [15] | outcome [3] | Potency [16] | Potency [17] | Potency [18]

C=C(C)[C@H]1Cc2c(ccc3c2O[C@H]2COc4cc(OC)c(OC)cc4[C@@H]2C3=O)O1
active: Potency [18] 2.51 µM
inactive: activity change, negative = inhibition [1] 7.51% [at 38 µM] | Potency [2] > 46 µM | Potency [14] > 46 µM | outcome [15] | outcome [3] | Potency [4] | outcome [8] | outcome [9] | outcome [10] | outcome [11]

CC(C)(C)[C@@]1(O)C[C@@H]2OC(=O)C[C@@]23C(=O)O[C@H]2OC(=O)[C@@H](O)[C@]231
inactive: Potency [13] | Potency [2] > 46 µM | Potency [14] > 46 µM | outcome [15] | outcome [3] | Potency [16] | Potency [17] | Potency [18]

CCN1C[C@@]2(COC(=O)c3ccccc3N3C(=O)C[C@H](C)C3=O)CC[C@H](OC)[C@@]34[C@@H]5CC6[C@@H](OC)C[C@@](O)([C@H]5[C@H]6OC)C(O)([C@@H]13)[C@@H](OC)[C@H]24
inactive: Potency [13] | Potency [2] > 46 µM | Potency [14] > 46 µM | outcome [15] | outcome [3] | Potency [16] | Potency [17] | Potency [18]
